# A number with no mark means an inactive call. Inconclusive results are not listed. Active and inactive are the calls of the source. Unless noted, the call rests on the fitted dose curve; in most records, active means well fitted curve in either direction with a large enough effect (not every such curve was filed as active); inconclusive means small, poorly fitted or top-dose-only effect, or another doubt; inactive means flat fitted curve, though single readings scatter.
# Tests used:
# [1] = target: Lysosomal acid glucosylceramidase (Homo sapiens) (UniProt P04062); assay: Glucocerebrosidase-p2 (AID 348; in the data active means potency below about 10 µM; further: potency means the concentration at half of the fitted maximal effect); conditions: purified GBA, blue fluorogenic substrate, 40 min
# Procedure, shortened: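 Normal human glucocerebrosidase (0.2 nM) with blue fluorogenic substrate (80 uM final) in citrate/phosphate pH 5.9 with 10mM sodium taurocholate, 0.01% tween-20; 40 min RT, NaOH/glycine stop; fluorescence Ex 365/Em 440; AC50 from a titration from 0.6 nM upwards.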
# [2] = AP1 Signaling Pathway (AID 357); conditions: ME-180 AP-1-bla reporter, EGF-induced, beta-lactamase ratio, 5 h; at 7.69 µM (top of the series) unless noted;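 further: ME-180 reporter cells stimulated with EGF at its EC50 level; on the % scale 0 is the no-effect control and ±100 the full control effect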
# Procedure, shortened: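 Modulation of EGF-driven AP-1 transcription was assessed with a beta-lactamase reporter in ME-180 cells. Compound and EC50 EGF were co-incubated 5 hours at 37 °C before 2.5-hour CCF4 loading at room temperature and dual-emission reading.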
# [3] = target: Cytochrome P450 1A2 (Homo sapiens) (UniProt P05177); assay: p450-cyp1a2 (AID 410; calls by dose curve; further: potency means the concentration at half of the fitted maximal effect); conditions: recombinant CYP1A2, luciferin-ME demethylation, luminescence; series mostly up to 57 µM
# Procedure, shortened: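 20nM CYP1A2, 100uM Luciferin-ME (=Km), 100mM KPO4; cpd 10 min RT; +NADPH regen, 60 min RT; stop/detect 20 min; luminescence. Normalized to furafylline 57 uM = full inhibition.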
# [4] = NFAT Signaling Pathway (AID 444); conditions: Jurkat NFAT-bla M1, carbachol, beta-lactamase ratio, 5 h; at 7.69 µM (top of the series) unless noted;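 further: carbachol stimulus at about its EC50 of 1 µM final; on the % scale 0 is the no-effect control and ±100 the full control effect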
# Procedure, shortened: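 Jurkat cells carrying an NFAT-driven β-lactamase reporter and co-transfected muscarinic M1 receptor were treated with compound plus carbachol (1 uM final, an EC50 level) for 5 h at 37 °C. CCF4 loading followed for 1 h at RT; 460/530 nm ratio gave %activity.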
# [5] = Stat Signaling Pathway (AID 446); conditions: ME-180 SIE beta-lactamase reporter, IL-6 stimulated, 5 h; at 7.69 µM (top of the series) unless noted;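 further: ME-180 cervical cancer cells given 40 pM IL-6 alongside compound; SIE-controlled beta-lactamase reporter measured as 460/530 nm FRET emission ratio; on the % scale 0 is the no-effect control and ±100 the full control effect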
# Procedure, shortened: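 FRET read-out (405 nm excitation, 460/530 nm emission) of a beta-lactamase reporter under a STAT-inducible element in ME-180 cervical carcinoma cells. Cells with compound receive 40 pM IL-6 for 5 h. Values are normalised to AC90 stimulation and AC90 JAK-inhibitor controls.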
# [6] = target: Glucocorticoid receptor (Homo sapiens) (UniProt P04150); assay: GR-GFP Redistribution (AID 450;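 active means compounds whose dose series gives a full or clear partial fitted curve of increased nuclear translocation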; further: potency means the concentration at half of the fitted maximal effect); conditions: U2OS GR-GFP nuclear translocation, laser cytometry, 2 h
# [7] = target: Glucocorticoid receptor (Homo sapiens) (UniProt P04150); assay: GR-EFC Redistribution (AID 451; calls by dose curve; further: potency means the concentration at half of the fitted maximal effect); conditions: CHO-K1 GR-EFC translocation, beta-gal luminescence, 2 h
# Procedure, shortened: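 CHO-K1 cells stably expressing nuclear-localized β-gal enzyme acceptor and GR fused C-terminally to the enzyme donor fragment; ligand-driven nuclear translocation restores β-gal by complementation. Compounds titrated up to 46 uM final, 2 h at 37 °C; luminescence read.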
# [8] = target: Mitogen-activated protein kinase 10 (Mus musculus) (UniProt Q61831); assay: JNK3 AlphaScreen Assay (AID 530); conditions: JNK3 lysate, c-Jun phosphorylation; series mostly up to 57.1 µM;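 further: kinase came from lysate of stimulated human HepG2 cells; signal reports phosphorylation of biotinylated GST-cJun 1-79 at Ser73 with 10 µM ATP; on the % scale 0 is the no-effect control and ±100 the full control effect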
# Procedure, shortened: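 Biotinylated GST-cJun(1-79) served as substrate for JNK3 in HepG2 lysates stimulated with IL-1beta and TNF-alpha. ATP was 10 uM final, pH 7.6. Ser73 phosphorylation was quantified by AlphaScreen (680 nm excitation).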
# [9] = target: 3',5'-cyclic-AMP phosphodiesterase 4B (Homo sapiens) (UniProt Q07343); assay: qHTS Assay for Inhibitors of PDE-IV (AID 607; active means well fitted activation curve with a large enough effect in the main read-out, with a control signal flat, not every such curve was filed as active; further: % of control where 0% means no effect); conditions: HEK293 ACTOne CNG channel cells, membrane potential fluorescence; series mostly up to 22.9 µM
# Procedure, shortened: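 Cell-based read-out of cAMP via a modified cyclic nucleotide-gated channel and membrane potential dye (535/590 nm) in HEK293 cells expressing PDE4 endogenously. Compounds tested up to 22.9 uM final; 100 uM RO 20-1724 reference.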
# [10] = target: Cytochrome P450 2C9 (Homo sapiens) (UniProt P11712); assay: qHTS Assay for Inhibitors and Substrates of Cytochrome P450 2C9 (AID 883; active means well fitted curve in the direction sought with a large enough effect; an effect the other way counts as inactive or inconclusive; further: potency means the concentration at half of the fitted maximal effect; nearly all actives have a fitted effect of over 60% in size); conditions: recombinant CYP2C9, luciferin-H luminescence, 60 min; series mostly up to 57.1 µM
# Procedure, shortened: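 Human CYP2C9 (10nM) hydroxylated Luciferin-H (100uM, at its KM) to luciferin in 25mM KPO4. Compound was preincubated 10 min at 37C, then NADPH regeneration started a 60 min reaction at 37C. Luminescence was read after detection reagent, normalized to 57uM sulphaphenazole.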
# [11] = Primary qHTS for small molecule stabilizers of the endoplasmic reticulum resident proteome: Secreted ER Calcium Modulated Protein (SERCaMP) assay (AID 1508630; active means well fitted curve in the direction sought with a large enough effect; an effect the other way counts as inactive or inconclusive; further: on the % scale 0 is the no-effect control and ±100 the full control effect); conditions: SH-SY5Y GLuc-SERCaMP (Gaussia luciferase released on ER calcium loss) secretion, thapsigargin, luminescence; series mostly up to 38.4 µM
# Procedure, shortened: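 The SH-SY5Y reporter protocol was run at 3 concentrations up to 38.3 uM (primary) or 11 concentrations (follow-up): 16 h compound, 100 nM thapsigargin for 4 h, then extracellular luciferase luminescence.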
# [12] = target: Cytochrome P450 3A4 (Homo sapiens) (UniProt P08684); assay: qHTS Assay for Inhibitors and Substrates of Cytochrome P450 3A4 (AID 884; active means well fitted curve in the direction sought with a large enough effect; an effect the other way counts as inactive or inconclusive; further: potency means the concentration at half of the fitted maximal effect; nearly all actives have a fitted effect of over 50% in size); conditions: recombinant CYP3A4, Luciferin-PPXE luminescence; series mostly up to 57.1 µM
# Procedure, shortened: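 Luminescent readout of luciferin produced by CYP3A4 (20 nM) dealkylation of Luciferin-PPXE, 25 uM (its KM). NADPH-driven reaction ran 60 min at RT after 10 min compound preincubation; data scaled to 57 uM ketoconazole as 100% inhibition.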
# [13] = target: Cytochrome P450 3A4 (Homo sapiens) (UniProt P08684); assay: qHTS Assay for Activators of Cytochrome P450 3A4 (AID 885; active means well fitted curve in the direction sought with a large enough effect; an effect the other way counts as inactive or inconclusive; further: nearly all actives have a fitted effect of over 65% in size); conditions: recombinant CYP3A4, Luciferin-PPXE luminescence, 60 min; series mostly up to 57.1 µM
# Procedure, shortened: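 Luminescent readout of luciferin formed from 25 uM Luciferin-PPXE (KM level) by 20 nM CYP3A4 in 200 mM KPO4, with 60 min NADPH-driven reaction at room temperature after 10 min compound exposure. Ketoconazole (57 uM) defined 100% inhibition.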
# [14] = target: Cytochrome P450 2C19 (Homo sapiens) (UniProt P33261); assay: qHTS Assay for Inhibitors and Substrates of Cytochrome P450 2C19 (AID 899; active means well fitted curve in the direction sought with a large enough effect; an effect the other way counts as inactive or inconclusive; further: potency means the concentration at half of the fitted maximal effect; nearly all actives have a fitted effect of over 60% in size); conditions: recombinant CYP2C19, luciferin-H EGE luminescence; series mostly up to 57.1 µM
# Procedure, shortened: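 Human CYP2C19 (5nM) with Luciferin-H EGE at 10uM (its KM) in 50mM KPO4 was preincubated with compound for 10 min at 37C. NADPH regeneration started a 60 min 37C reaction. Luciferin was read by luminescence, normalized to 57uM ketoconazole.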
# [15] = Confirmation and Secondary Assay for Modulators of Hemoglobin Beta Chain Splicing at IVS2 654 locus (AID 910; active means well fitted curve in the direction sought with a large enough effect; an effect the other way counts as inactive or inconclusive;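 further: per-well total GFP intensity by laser scanning cytometry after 2-day treatment; % of control where 0% means no effect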); conditions: HeLa EGFP-654 splicing reporter, GFP fluorescence, 48 h; series mostly up to 38.3 µM
# Procedure, shortened: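 HeLa cells stably carrying EGFP interrupted by mutant beta-globin IVS2-654 intron (CMV-driven) were treated with compound for 2 days at 37C; corrected splicing was scored as total peak GFP intensity per well (488 nm excitation, 500-520 nm emission).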
# [16] = Confirmation and Secondary Assay for Modulators of Hemoglobin Beta Chain Splicing at IVS2 705 locus (AID 930; active means well fitted curve in the direction sought with a large enough effect; an effect the other way counts as inactive or inconclusive;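 further: HeLa cells stably expressing the EGFP-705 splicing reporter; GFP fluorescence per well restored by corrected splicing of the IVS2-705 intron in EGFP; % of control where 0% means no effect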); conditions: HeLa EGFP-705 splicing reporter, GFP fluorescence, 48 h; series mostly up to 38.3 µM
# Procedure, shortened: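 HeLa EGFP-705 reporter; 500 cells/well, o/n 37C 5% CO2; cpd 2 d; 488 ex/500-520 em laser scan; total peak GFP intensity/well. Ref: 500 nM […] antisense PNA.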
# [17] = qHTS Assay for Identification of Small Molecule Agonists for Hypoxia Response Element Signaling Pathway (AID 914; active means well fitted activation curve with a large enough effect in the signal ratio, with a control signal flat, not every such curve was filed as active; the % refers to the signal ratio; further: % of control where 0% means no effect); conditions: ME-180 (cervical carcinoma) HRE-bla reporter, beta-lactamase ratio, CoCl2, 17 h; activation: stronger effect = higher value
# Procedure, shortened: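 Read-out: CCF4 FRET ratio of 460nm to 530nm emission (excitation 405nm) after 2.5 hours at room temperature, taken from HRE-bla ME-180 cells that had been exposed to compound and EC50 CoCl2 for 17 hours.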
# 3',5'-cyclic-AMP phosphodiesterase 4B (Homo sapiens), sequence (Q07343 whole entry, looked up): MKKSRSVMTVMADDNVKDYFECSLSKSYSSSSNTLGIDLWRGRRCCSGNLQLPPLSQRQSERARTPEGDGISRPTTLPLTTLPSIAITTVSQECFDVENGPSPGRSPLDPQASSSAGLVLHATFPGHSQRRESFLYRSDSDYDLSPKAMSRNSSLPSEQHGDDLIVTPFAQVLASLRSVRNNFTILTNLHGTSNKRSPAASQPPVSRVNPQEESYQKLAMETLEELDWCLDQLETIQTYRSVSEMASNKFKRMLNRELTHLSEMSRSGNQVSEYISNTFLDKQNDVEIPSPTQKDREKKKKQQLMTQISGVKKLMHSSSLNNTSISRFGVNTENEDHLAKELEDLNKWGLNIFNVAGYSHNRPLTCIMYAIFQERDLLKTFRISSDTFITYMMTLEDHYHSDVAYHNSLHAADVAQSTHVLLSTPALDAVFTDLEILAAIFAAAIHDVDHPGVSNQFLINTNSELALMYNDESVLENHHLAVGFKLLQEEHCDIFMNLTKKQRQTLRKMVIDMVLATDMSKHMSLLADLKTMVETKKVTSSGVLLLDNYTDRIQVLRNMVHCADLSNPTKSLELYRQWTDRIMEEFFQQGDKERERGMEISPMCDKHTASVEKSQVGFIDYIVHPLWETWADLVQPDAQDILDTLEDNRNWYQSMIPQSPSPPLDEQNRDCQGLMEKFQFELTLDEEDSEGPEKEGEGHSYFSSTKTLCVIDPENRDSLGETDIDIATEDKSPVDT
# Glucocorticoid receptor (Homo sapiens), sequence (P04150 whole entry, looked up, the tested form may be a part): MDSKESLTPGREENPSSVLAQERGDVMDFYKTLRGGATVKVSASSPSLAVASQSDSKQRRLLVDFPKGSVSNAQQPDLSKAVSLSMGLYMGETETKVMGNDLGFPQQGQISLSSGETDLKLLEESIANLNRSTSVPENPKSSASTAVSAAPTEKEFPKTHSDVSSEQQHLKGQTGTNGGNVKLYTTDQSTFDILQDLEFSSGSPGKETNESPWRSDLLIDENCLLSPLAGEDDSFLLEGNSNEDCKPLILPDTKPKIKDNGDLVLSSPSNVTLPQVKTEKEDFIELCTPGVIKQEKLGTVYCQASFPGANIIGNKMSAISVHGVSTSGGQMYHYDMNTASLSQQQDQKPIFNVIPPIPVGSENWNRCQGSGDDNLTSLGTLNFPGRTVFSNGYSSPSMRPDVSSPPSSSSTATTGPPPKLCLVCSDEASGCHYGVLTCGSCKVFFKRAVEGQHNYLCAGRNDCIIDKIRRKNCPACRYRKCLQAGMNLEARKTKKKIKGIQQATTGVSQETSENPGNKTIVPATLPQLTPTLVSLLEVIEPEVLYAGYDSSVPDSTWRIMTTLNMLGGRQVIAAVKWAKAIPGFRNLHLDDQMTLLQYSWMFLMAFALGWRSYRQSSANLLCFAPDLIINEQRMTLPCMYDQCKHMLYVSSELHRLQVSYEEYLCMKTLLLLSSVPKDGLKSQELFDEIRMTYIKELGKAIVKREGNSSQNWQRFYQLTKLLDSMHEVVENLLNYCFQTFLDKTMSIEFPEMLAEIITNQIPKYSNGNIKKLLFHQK
# Cytochrome P450 1A2 (Homo sapiens), sequence (P05177 whole entry, looked up): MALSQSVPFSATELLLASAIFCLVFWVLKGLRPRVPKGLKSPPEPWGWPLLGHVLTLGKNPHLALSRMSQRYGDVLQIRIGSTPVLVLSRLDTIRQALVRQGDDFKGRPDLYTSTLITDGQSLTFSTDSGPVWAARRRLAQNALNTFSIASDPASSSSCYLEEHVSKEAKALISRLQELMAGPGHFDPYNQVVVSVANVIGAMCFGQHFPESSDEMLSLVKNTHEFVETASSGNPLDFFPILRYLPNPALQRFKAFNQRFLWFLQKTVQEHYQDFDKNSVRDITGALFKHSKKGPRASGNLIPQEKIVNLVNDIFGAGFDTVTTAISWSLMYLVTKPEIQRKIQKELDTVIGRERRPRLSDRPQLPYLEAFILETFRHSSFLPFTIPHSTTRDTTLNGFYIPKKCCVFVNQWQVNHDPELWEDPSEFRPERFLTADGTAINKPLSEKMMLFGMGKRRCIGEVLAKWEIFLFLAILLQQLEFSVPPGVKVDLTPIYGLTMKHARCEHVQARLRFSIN
# Cytochrome P450 3A4 (Homo sapiens), sequence (P08684 whole entry, looked up): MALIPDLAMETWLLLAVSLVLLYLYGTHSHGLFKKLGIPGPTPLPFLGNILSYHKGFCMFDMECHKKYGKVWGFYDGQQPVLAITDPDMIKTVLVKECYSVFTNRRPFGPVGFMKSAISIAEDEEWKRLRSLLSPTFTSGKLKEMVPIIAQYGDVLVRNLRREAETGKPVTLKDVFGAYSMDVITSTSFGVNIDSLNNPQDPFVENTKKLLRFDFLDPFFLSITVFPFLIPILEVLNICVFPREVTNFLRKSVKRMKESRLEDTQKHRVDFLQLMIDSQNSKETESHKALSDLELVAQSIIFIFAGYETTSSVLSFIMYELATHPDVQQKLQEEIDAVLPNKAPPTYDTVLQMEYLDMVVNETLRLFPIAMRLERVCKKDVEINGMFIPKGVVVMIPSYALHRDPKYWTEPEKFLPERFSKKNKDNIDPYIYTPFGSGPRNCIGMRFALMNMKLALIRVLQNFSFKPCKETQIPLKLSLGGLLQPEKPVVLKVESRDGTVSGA
# Lysosomal acid glucosylceramidase (Homo sapiens), sequence (P04062 whole entry, looked up): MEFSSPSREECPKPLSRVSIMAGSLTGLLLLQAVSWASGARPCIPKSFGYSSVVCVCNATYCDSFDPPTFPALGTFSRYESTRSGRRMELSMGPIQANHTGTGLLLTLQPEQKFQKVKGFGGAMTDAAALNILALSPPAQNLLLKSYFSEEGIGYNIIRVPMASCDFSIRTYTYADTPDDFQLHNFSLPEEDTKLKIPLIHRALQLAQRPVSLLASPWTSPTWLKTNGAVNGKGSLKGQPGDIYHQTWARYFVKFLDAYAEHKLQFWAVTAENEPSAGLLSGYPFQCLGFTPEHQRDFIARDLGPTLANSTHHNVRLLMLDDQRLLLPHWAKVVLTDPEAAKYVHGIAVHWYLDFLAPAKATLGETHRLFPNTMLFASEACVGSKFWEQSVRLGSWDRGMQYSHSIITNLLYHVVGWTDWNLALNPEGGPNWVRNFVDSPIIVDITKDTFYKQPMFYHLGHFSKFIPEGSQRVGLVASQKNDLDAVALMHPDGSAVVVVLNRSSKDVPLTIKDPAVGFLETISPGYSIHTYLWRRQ
# Cytochrome P450 2C9 (Homo sapiens), sequence (P11712 whole entry, looked up): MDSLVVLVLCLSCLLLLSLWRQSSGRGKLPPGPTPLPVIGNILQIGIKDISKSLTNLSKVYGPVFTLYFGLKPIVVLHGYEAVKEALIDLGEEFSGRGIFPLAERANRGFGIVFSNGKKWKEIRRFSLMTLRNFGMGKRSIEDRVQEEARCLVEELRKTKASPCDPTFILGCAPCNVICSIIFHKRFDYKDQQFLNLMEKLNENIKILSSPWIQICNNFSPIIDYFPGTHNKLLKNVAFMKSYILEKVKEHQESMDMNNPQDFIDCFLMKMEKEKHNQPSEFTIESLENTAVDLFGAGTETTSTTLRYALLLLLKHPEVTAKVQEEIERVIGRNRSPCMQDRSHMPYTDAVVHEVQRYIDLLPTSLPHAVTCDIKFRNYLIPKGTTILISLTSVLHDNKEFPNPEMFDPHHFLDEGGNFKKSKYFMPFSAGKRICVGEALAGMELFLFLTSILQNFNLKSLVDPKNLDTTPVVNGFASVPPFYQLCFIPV
# Cytochrome P450 2C19 (Homo sapiens), sequence (P33261 whole entry, looked up): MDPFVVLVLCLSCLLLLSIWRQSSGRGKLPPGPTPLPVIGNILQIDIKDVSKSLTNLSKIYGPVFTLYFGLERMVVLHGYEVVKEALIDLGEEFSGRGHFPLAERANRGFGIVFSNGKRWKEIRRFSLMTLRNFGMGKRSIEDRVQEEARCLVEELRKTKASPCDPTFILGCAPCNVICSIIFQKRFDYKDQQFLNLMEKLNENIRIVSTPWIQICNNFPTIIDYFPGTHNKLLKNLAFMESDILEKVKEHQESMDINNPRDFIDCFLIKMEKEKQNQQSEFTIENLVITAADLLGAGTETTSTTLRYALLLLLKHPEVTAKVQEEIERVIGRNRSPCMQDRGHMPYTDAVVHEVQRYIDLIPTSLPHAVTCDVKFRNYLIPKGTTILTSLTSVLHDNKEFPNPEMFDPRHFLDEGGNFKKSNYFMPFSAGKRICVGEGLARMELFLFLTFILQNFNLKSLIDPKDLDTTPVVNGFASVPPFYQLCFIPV
Compound,Potency [1] [µM],"activity change, negative = inhibition [2] [%]",Potency [3],"activity change, negative = inhibition [4] [%]","activity, negative = inhibition [5] [%]",Potency [6] [µM],Potency [7] [µM],Potency [8],Potency [9],Potency [10],outcome [11],Potency [12],Potency [13],Potency [14],Potency [15],outcome [16],activation [17] [%]
COCCn1c(=O)c(-c2ccc(Cl)cc2)nc2cnc(Oc3ccccc3)nc21,> 11.4,-8.55,0.794 µM (active),17.4,-10,> 9.22,> 46,inactive,inactive,7.94 µM (active),inactive,–,–,–,–,–,–
Cc1cccc(CNc2cc(-c3cccc(C#N)c3)ncn2)c1,> 11.4,-11.1,0.158 µM (active),7.94,-3.7,> 46,> 46,inactive,inactive,–,inactive,7.94 µM (active),inactive,6.31 µM (active),inactive,inactive,–
COc1ccc(Oc2ncc3nc(C)c(=O)n(C)c3n2)cc1,> 11.4,14.2,12.6 µM (active),-1.39,-6.21,> 9.22,> 46,inactive,inactive,–,inactive,–,inactive,–,–,–,–
CN1CCN(c2ccnc(-c3cccc(NS(C)(=O)=O)c3)n2)CC1,> 11.4,-6.86,12.6 µM (active),-9.78,7.5,> 46,> 46,inactive,inactive,–,inactive,–,inactive,–,inactive,inactive,0.356
Cc1nc2cnc(Oc3ccccc3)nc2n(-c2ccccc2)c1=O,> 11.4,-7.96,10 µM (active),9.01,-3.48,> 9.22,> 46,inactive,inactive,–,inactive,–,inactive,–,–,–,–
COc1ccccc1-c1nc(N(C)Cc2ccco2)c2ccccc2n1,> 11.4,27.9,0.501 µM (active),-21.3,8.04,> 46,> 46,inactive,–,–,inactive,7.94 µM (active),inactive,–,–,–,–
O=c1cnc2cnc(Oc3cccc(Cl)c3)nc2n1C1CC1,> 11.4,-27.3,2.51 µM (active),0.268,-9.7,> 9.22,> 46,inactive,inactive,6.31 µM (active),inactive,–,–,–,–,–,–
O=c1c(CCc2ccccc2)nc2cncnc2n1C1CC1,> 11.4,-0.738,6.31 µM (active),-8.26,-4.39,> 9.22,> 46,inactive,inactive,–,inactive,–,inactive,–,–,–,6.89
COc1ncc2ncc(=O)n(Cc3ccc(F)cc3)c2n1,> 11.4,-11.8,12.6 µM (active),-5.96,-7.56,> 9.22,> 46,inactive,inactive,–,inactive,–,inactive,7.94 µM (active),–,–,–
Cc1nc2cnc(Oc3ccccc3)nc2n(CCC#N)c1=O,> 11.4,-21.9,20 µM (active),-8.6,-6.56,> 9.22,> 46,inactive,inactive,–,inactive,–,inactive,–,–,–,–
COc1ccc(Oc2ncc3nc(-c4ccc(Cl)cc4)c(=O)n(C)c3n2)cc1,> 11.4,-22.1,0.631 µM (active),-2.12,-5.79,> 9.22,> 46,inactive,inactive,–,inactive,–,inactive,–,–,–,–
COc1ccc(-n2c(=O)c(CCc3ccccc3)nc3cnc(N(C)C)nc32)cc1,> 11.4,0.546,3.16 µM (active),-2.06,0.00123,> 9.22,> 46,inactive,inactive,–,inactive,–,inactive,–,–,–,10.3
O=c1c(CCc2ccccc2)nc2cncnc2n1-c1ccccc1,> 11.4,-24.4,15.8 µM (active),-14,-17.6,> 9.22,> 46,inactive,–,–,inactive,–,inactive,–,–,–,–

# From PubChem BioAssay (NCATS)
